# Only some compounds are listed: those with a hit (about 3.8% of all), similar ones and a draw of the others.
# MITF TRPM1 HTS: activators of MITF-driven TRPM1 promoter activity in SK-MEL-5 cells; SK-MEL-5 TRPM1-promoter luciferase, 24 h; % of positive control, neutral wells = 0; actives 0.75% (n = 300,000); AID 588334; activation, % at 12.5 µM;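 active = mean activation of at least 80% with every replicate also reaching 80%; inconclusive = mean reaches 80% but some replicate falls short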;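 note: 0% = neutral control wells and 100% = parthenolide positive control wells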
# HSF1 inhib: HSF1 inhibition | AID 2098 | activity change, negative = inhibition, % at 7.5 µM (by protocol) | NIH3T3-HGL HSE-luciferase, MG132-induced, luminescence 8 h; stronger effect = lower value | actives 0.77% (n = 300,000);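 active = more than half of replicate wells show activity change below -50%, luminescence cut by over half; inconclusive = some wells, but at most half, below -50%; inactive = no replicate well below -50%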;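 note: luciferase reports HSF-1 transcriptional activity via heat shock element; 0% = median of DMSO wells and -100% = zero luminescence signal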
# HSF-1 act: increases HSF-1 driven luciferase reporter signal; AID 504408; NIH3T3-HGL HSF-1 luciferase reporter, MG132, 8 h; 100% = twice DMSO control signal; actives 1.7% (n = 300,000); activation, % at 9 µM;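 active = mean replicate activation of at least 50% with a set share of replicates each reaching 50%; inconclusive = only one of those two conditions met; inactive = mean below 50% and too few replicates reaching it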;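 note: 0% = median of the neutral control wells and 100% = twice that signal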
# Wnt bcat act: activators of Wnt/beta-catenin signaling | Wnt/beta-catenin reporter cell assay, activator, plate reader | activation, % at 9.35 µM | actives 1.2% (n = 300,000) | AID 743398; in the data active = activation above about 30%, passing the limit was not always enough; inconclusive = no clear call, values can overlap the other calls;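 note: 0% = neutral control wells and 100% = positive control wells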
# esBAF inh: blocks esBAF chromatin remodeling in mouse ES cells; Bmi1-luciferase knock-in reporter, 24 h; 100% = twice the neutral-well signal; reporter increase, % at 12.5 µM; actives 2% (n = 350,000); AID 602393; in the data active = activation above about 40%; inconclusive = no clear call, values can overlap the other calls;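 note: 0% = median of the plate's neutral control wells and 100% = double that signal; a rise in the Bmi1 reporter signal indicates esBAF inhibition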
# * marks the source's active call; other numbers are inactive results; ? = inconclusive; · = not tested or not shown.
SMILES,MITF TRPM1 HTS,HSF1 inhib,HSF-1 act,Wnt bcat act,esBAF inh
COC(=O)c1c(NC(=O)c2ccc([N+](=O)[O-])o2)sc2c1CCN(C(C)C)C2,-62,110,169*,16,-74
CC1=NN(C(N)=S)C(=O)C1N=Nc1ccc(Cl)cc1Cl (stereo not drawn),·,13,31,12,79*
Cc1noc(C)c1NC(=O)NCC[C@@H]1CC[C@H](NC(=O)Nc2cccc(F)c2)[C@@H](CO)O1,·,·,·,·,1
Cc1cc(C(=O)CSc2nnc(-c3cccs3)o2)c(C)n1-c1ccccc1,-35,-73*,-76,-14,-12
COc1cccc(-c2ncc3ccccc3c2COC(=O)N2CCCCC2)c1,16,·,·,-6,2
COCC(=O)N1[C@H](CO)[C@H]2c3ccccc3N(C(=O)c3ccccc3)C[C@H]21,·,·,·,·,-1
C[C@@H](NC(=O)C[C@@H]1CC[C@@H]2[C@H](COC[C@H](O)CN2C(=O)Nc2cccc(F)c2)O1)c1ccccc1,·,·,·,·,26
O=C(N[C@H]1CC[C@@H](CCNC(=O)C2CC2)O[C@@H]1CO)c1ccncc1,·,·,·,·,2
C[C@H](CO)N1C[C@H](C)[C@H](CN(C)S(=O)(=O)c2ccccc2)Oc2ccc(NC(=O)Nc3cccc4ccccc34)cc2CC1=O,·,·,·,·,-5
CCCCSc1nnc(-c2ccccc2N)c(=O)[nH]1,24,9,21,30,97*
C[C@H](CO)N1C[C@H](C)[C@@H](CN(C)C(=O)CC2CC2)Oc2ncc(C#CC3CC3)cc2C1=O,·,·,·,·,2
Cc1cc(C(=O)CS(=O)(=O)c2ccccc2)cc(C)c1O,29,6,23,3,32
C=CCn1c(C)cc(C(=O)CSc2nc3ccccc3o2)c1C,46,14,24,47*,·
Cc1ccc(/C=[N+](\[O-])c2ccccc2C)o1,5,3,7,-1,0
Cc1ccc(NC(=S)Nc2ccccn2)c(C)c1,9,22,60*,1,·
Cc1ccc(O)c(CNc2cccc(C)n2)c1,8,21,27,1,15
Cn1ncc2c(Nc3ccc(Cl)c(Cl)c3)ncnc21,54,-4,7,5,28
C[C@@H]1CN([C@H](C)CO)C(=O)c2cc(NS(=O)(=O)c3ccc(F)cc3)ccc2O[C@H]1CN(C)C(=O)Nc1ccc(C(F)(F)F)cc1,·,·,·,·,7
COc1ccc(C(=O)N2CCCC(c3nc(-c4cccs4)no3)C2)cc1 (stereo not drawn),-5,12,59*,·,-4
CC(C)CC#Cc1cnc2c(c1)C(=O)N([C@H](C)CO)C[C@H](C)[C@@H](CN(C)Cc1cccc(F)c1)O2,·,·,·,·,-13
Cc1ccc(NC(=O)COC(=O)c2ccc(OC(F)F)cc2)cc1S(=O)(=O)N1CCCCC1,-2,·,·,0,3
CN(C)CC(=O)N[C@H]1CC[C@@H](CCn2cc(CN(C)C)nn2)O[C@H]1CO,·,·,·,·,-6
Cc1ccc(OCC(=O)N/N=C/c2ccco2)cc1,7,5,-9,-2,5
Cc1cc(NC(=O)CCS(=O)(=O)c2nc(-c3ccccc3)cc(C(F)(F)F)n2)no1,·,·,·,-2,11
COc1ccc(-c2csc(/C(C#N)=C(\O)CSc3nccn3C)n2)cc1OC,5,-88*,-91,·,-8
SMILES,MITF TRPM1 HTS,HSF1 inhib,HSF-1 act,Wnt bcat act,esBAF inh
CCCn1cnc2cc(NCc3cccc(OC)c3)ccc21,66,28,51*,21,52*
CC(C)NC(=O)Nc1ccc2c(c1)C(=O)N([C@@H](C)CO)C[C@@H](C)[C@H](CN(C)CC1CCCCC1)OCCCC[C@H](C)O2,·,·,·,·,-6
COc1cccc(N=CC2=C(O)CC(C)(C)CC2=O)c1,13,43,87*,-3,·
Cc1ccc(O)c(CNc2ccccn2)c1,·,34,43,·,64*
C[C@H]1CN([C@@H](C)CO)C(=O)c2c(c3ccccc3n2C)-c2ccccc2CO[C@H]1CN(C)S(=O)(=O)Cc1ccccc1,·,·,·,·,3
O=[N+]([O-])c1cccc(-c2csc(Nc3ccccc3)n2)c1,44,10,1,9,52*
COc1cc(C(=S)N2CCCC2)ccc1OCc1ccc(C)cc1,66,45,46,9,47*
C[C@H]1CN([C@@H](C)CO)S(=O)(=O)c2ccc(-c3cccnc3)cc2O[C@H]1CN(C)C(=O)c1ccc2c(c1)OCO2,·,·,·,·,0
COC(=O)CC/C(O)=C1/C(=N)CC(C)(C)CC1=O,-3,23,58*,-1,4
CN(C)c1ccc(NC(=O)Nc2ccc3c(c2)nnn3C)cc1,·,11,16,11,39
CCOC(=O)c1cc(-c2ccccc2)sc1N,61,8,9,·,·
S=C(c1cn(Cc2ccc(Br)cc2)c2ccccc12)N1CCOCC1,-2,13,54*,·,-5
CC(=O)N1N=C(c2ccc(C)cc2)OC1c1ccc(Br)cc1 (stereo not drawn),90*,37,57*,12,38
Cc1ccc(SCn2nnc3ccccc3c2=O)c(C)c1,110*,37,66*,27,·
C/C(=N/NC(=O)c1cccs1)c1ccc(NC(=O)COc2ccc(Cl)cc2)cc1,-18,1,9,·,50*
Cc1ccc(C(=O)OC(C)C(=O)Nc2ccc3c(c2)OCO3)c(O)c1 (stereo not drawn),17,·,·,-6,50*
O=C(NC(=S)Nc1ccc(Cl)cn1)C(c1ccccc1)c1ccccc1,-7,8,7,·,·
CO[C@@H]1CN(C)C(=O)c2ccc(NC(=O)C3CCCC3)cc2OC[C@@H](C)NC[C@H]1C,·,·,·,·,-3
O=C(Nc1ccc(-c2nc3cccnc3s2)cc1)c1ccco1,·,-2,18,20,-7
CC1(C)CC(=O)C2=C(C1)c1c(ccc3ccccc13)NC2c1ccco1 (stereo not drawn),-6,63,92*,-1,31
CC(C)NC(=O)Nc1cccc2c1O[C@H](CN(C)S(=O)(=O)c1ccc(F)cc1)[C@H](C)CN([C@@H](C)CO)C2=O,·,·,·,·,-2
Cc1csc(NC(=O)c2ccc3c(=O)n4c(nc3c2)CCCCC4)n1,68,-8,-4,10,·
COc1ccc(S(=O)(=O)N(C)C[C@H]2Oc3ccc(NC(=O)C4CCCCC4)cc3C(=O)N([C@@H](C)CO)C[C@H]2C)cc1,·,·,·,·,5
COc1ccc(OCc2cccc(C(=O)Nn3cc([N+](=O)[O-])cn3)c2)cc1,·,-54*,-60,9,-81
COc1cccc(C2CC(c3ccc(C)cc3)n3ncnc3N2)c1 (stereo not drawn),3,-4,9,1,0
CCOC(=O)C(C)On1c(-c2ccccc2)nc2ccc([N+](=O)[O-])cc21 (stereo not drawn),99*,26,37,·,·
O=C(Cn1c(=O)c2cccn2c2ccccc21)Nc1cc(F)ccc1F,-7,-57*,-67,-3,6
CC(C)Nc1ncnc2c1cnn2-c1ccccc1,·,0,10,53*,12
O=C(C[C@@H]1CC[C@@H](NC(=O)C2CCOCC2)[C@@H](CO)O1)NCc1ccccc1Cl,·,·,·,·,-3
